# Screening data (PubChem)
# Many of the other results were omitted from the sample, so hits are more common in it than they were.
# PTK2B oligo ant: antagonists of human Pyk2 oligomerization; Q14289; Q293 cells, Pyk2 FERM NanoBiT luminescence; hits give low values; z-score (the deposit names both 25 µM and 10 µM); actives 0.83% (n = 99,000); AID 1347419;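 active means Z-score of -3 or lower, scaled per plate to the spread of control and sample wells; inactive means z-score above -3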;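 further: negative z-score means lost luminescence so less FERM oligomerization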
# Mac1 fbg enh: increases human CD11b/CD18 adhesion to fibrinogen; actives 0.07% (n = 93,000); activation, % at 10 µM; K562 CD11b/CD18 adhesion to fibrinogen, ATPlite luminescence;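 active means 10 µM primary screen giving 50% or more activity, confirmed by 40% or more on retest at that dose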
# hDAT+cocaine: changed human dopamine transporter uptake under cocaine IC80; LLC-PK1 hDAT cells, [14C]-dopamine uptake with cocaine IC80; actives deviate in either direction; B-score at 10 µM; actives 1.3% (n = 110,000); AID 449768;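 active means Z score or B-score, a plate-position-corrected score, falls beyond the plate's 99.7% confidence bounds, in either direction; inactive means both scores lie inside the 99.7% bounds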;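 further: scored against the spread of the other compound wells on the same plate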
# FAK inh: inhibitors of human focal adhesion kinase; biochemical FAK kinase activity assay; inhibition, %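 (tested at 7 µM)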; actives 0.84% (n = 97,000);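 further: 0% = DMSO and 100% = reference compound high control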
# Mac1 fbg inh: CD11b/CD18-fibrinogen binding inhibition; actives 0.54% (n = 93,000); AID 1497; inhibition, % at 10 µM; P05107+P11215; K562 CD11b/CD18 adhesion to fibrinogen, ATPlite luminescence; Mn2+ added to activate the integrin;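 active means primary inhibition of 50% or more at 10 µM, then 40% or more on retest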
# D1 allo mod: allosteric modulators of human D1 dopamine receptor; actives 5.9% (n = 58,000); P21728; AID 641; B-score at 10 µM; HEK293 D1, CRE-luciferase, dopamine EC30 potentiation; actives deviate in either direction;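 active means luminescence count or its row- and column-corrected plate score outside the 99.7% band of the plate's sample wells, on either side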
# D1 mod confirm: confirmation of human D1 dopamine receptor allosteric modulators. shares compounds with D1 allo mod. HEK293 D1 CRE-luciferase, dopamine EC30 potentiation; hits give high values. luminescence at 10 µM. actives 88% (n = 2,200);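 active means luminescence in either of two replicates above the same-plate mean plus 3 SD of the low-dose dopamine control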
# D1 ag no DA: D1 (human) signaling in absence of dopamine | shares compounds with D1 allo mod | HEK293 D1 CRE-luciferase, luminescence, no dopamine; hits give high values | actives 0.8% (n = 1,900) | luminescence at 10 µM; in the data active means luminescence above about 3900
# Isoprot counter: isoproterenol response counter-screen activity for D1 modulators; shares compounds with D1 allo mod; HEK293 D1 CRE-luciferase, isoproterenol EC30 counter-screen; calls only at 10 µM; actives 63% (n = 2,200);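 active means luminescence in either replicate above plate mean of wells with a partly effective reference agonist dose plus 3 SD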;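 further: isoproterenol raises cAMP through native beta-adrenoceptor Gs so signal bypasses D1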
# FAK inh conf: confirmation of human focal adhesion kinase (FAK) inhibitors; inhibition, % at 7 µM; AID 794; FAK kinase biochemical inhibition assay; shares compounds with FAK inh; actives 28% (n = 750)
# Starred values were filed as active, the others as inactive; i = inactive; . = not tested or not shown; + = active, no number. Unless noted, no stated cut-off is given here; in the data, active means inhibition above about 19%; inactive means the rest.
SMILES,PTK2B oligo ant,Mac1 fbg enh,hDAT+cocaine,FAK inh,Mac1 fbg inh,D1 allo mod,D1 mod confirm,D1 ag no DA,Isoprot counter,FAK inh conf
O=C(c1cccc2c1C(=O)N(Cc1cccnc1)C2)N1CCN(c2ccccc2)CC1,0.67,0,0.54,0,12,0.36,.,.,.,.
CCCC(=O)c1c[nH]c(C(=O)NCCCN2CCOCC2)c1,-0.77,-4,0.029,-2,15,.,.,.,.,.
O=c1cc(-c2ccccc2)c2ccccc2[nH]1,0.35,4,-1,19*,-7,10*,12072*,1476,+,-1
COc1ccc(NC(=O)OCCn2c([N+](=O)[O-])cnc2C)cc1,.,10,.,.,-2,.,.,.,.,.
COc1cc2c(cc1OC)-c1cc(NC3CCCCCCC3)nc(=O)n1CC2,-1.5,-4,1.7,5,0,7.6*,20716*,2740,+,.
CCCc1cc(C(N)=O)c(NC(=O)c2ccco2)s1,-2,-7,0.048,27*,-16,5*,10424*,1588,+,10
CCn1cc(C(=O)N2CCN(Cc3ccc4c(c3)OCO4)CC2)c(=O)c2ccc(C)nc21,0.4,-4,1.9,0,-4,.,.,.,.,.
COc1ccc(N2Cc3cccc(C(=O)NC(C)CCc4ccco4)c3C2=O)cc1 (configuration not stated),.,10,0.59,33*,9,3.4*,11280*,1872,+,5
Clc1ccc(-c2n[nH]c3c2CCC3)cc1Cl,-0.34,-4,0.63,28*,9,.,.,.,.,15
COc1ccc(CCNc2oc(-c3ccco3)nc2C#N)cc1,-0.6,.,-0.0049,10,.,3.8,.,.,.,.
Nc1[nH]nc2nc(N3CCOCC3)nc(-c3ccccc3)c12,-0.67,-1,2,24*,1,9.8*,13488*,.,+,4
O=C1c2ccccc2-c2onc3ccc(NCCCn4ccnc4)c1c23,.,31,0.27,36*,7,3.9*,11264*,1320,i,27*
CC1Cc2nc(SCC(N)=O)n(Cc3ccccc3)c(=O)c2S1 (configuration not stated),.,.,-0.42,.,.,2.2,.,.,.,.
N#Cc1c(-c2ccco2)cc(-c2cccnc2)nc1N,1.2,3,0.15,20*,-3,8.3*,14352*,1676,+,6
CCCCC1(C)OC(=O)C(=Cc2ccc(N(C)C)cc2)C(=O)O1 (configuration not stated),2.7,.,0.029,-5,.,.,.,.,.,.
CCOC(=O)N1CCC(NC(=O)c2cccc3c2C(=O)N(c2ccc(OC)cc2)C3)CC1,.,63,1.3,44*,-12,5.2*,10556*,1464,+,11
COc1cc(C2C(C(C)=O)=C(O)C(=O)N2c2ccc(C)cc2)ccc1O (configuration not stated),0.7,-5,0.05,-1,5,.,.,.,.,.
O=C(Cc1ccccc1)NCC1CCCO1 (configuration not stated),0.13,-4,-0.0019,-1,-3,.,.,.,.,.
CCCc1nc2oc3c(OC)ncnc3c2c2c1COC(C)(C)C2,-0.24,-2,1.1,-1,-24,.,.,.,.,.
c1cncc(-c2nc(NCc3ccco3)c3ccccc3n2)c1,-0.08,-2,-0.031,19*,-4,7.3*,11656*,.,+,9
COC(=O)[C@@]1(Cc2ccc(OC)cc2)[C@H]2c3cc(C(=O)N4CCCC4)n(CCSCCO)c3C[C@H]2CN1C(=O)c1ccccc1,.,.,-0.38,.,.,.,.,.,.,.
Cc1noc(C)c1COc1cccc(C(=O)OCCOc2ccc(F)cc2)c1,0.87,-4,-0.099,-1,26,-0.84,.,.,.,.
COCCCNc1c2c3c(cccc3[nH]c1=O)C(=O)c1ccccc1-2,.,0,1.2,20*,10,3*,8772*,1436,i,10
